Compound activity (PubChem)
Hits are enriched below; roughly 3.4% of the tested compounds scored in any of these assays.
TEAD-YAP block = TEAD-YAP interaction inhibition. 640,000 compounds, 1.4% hits. HEK-TIYL cells, TEAD-Gal4/YAP UAS-luciferase luminescence. inhibition, % at 9.12 µM. AID 1259422; in the data active = inhibition above about 32%;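 also: 0% = median of test compound wells and 100% = reference inhibitor wells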
FBW7 activator = activators of human E3 ligase FBW7; Q969H0; AlphaScreen FBW7–phospho-cyclin E peptide binding, activator screen; normalized activity (activation), % at 26.1 µM; 650,000 compounds, 0.13% hits; AID 1259310; in the data active = normalized activity above about 1.9%;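 also: purified mutant Fbw7 with reduced substrate affinity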
MITF primary = inhibitors of human MITF; O75030; AlphaScreen MITF homodimerization, bead proximity signal; inhibition, % at 2.6 µM; 650,000 compounds, 0.91% hits; AID 1259374; in the data active = inhibition above about 50%;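 also: 0% = vehicle wells with protein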
Target sequence (O75030 whole entry, looked up): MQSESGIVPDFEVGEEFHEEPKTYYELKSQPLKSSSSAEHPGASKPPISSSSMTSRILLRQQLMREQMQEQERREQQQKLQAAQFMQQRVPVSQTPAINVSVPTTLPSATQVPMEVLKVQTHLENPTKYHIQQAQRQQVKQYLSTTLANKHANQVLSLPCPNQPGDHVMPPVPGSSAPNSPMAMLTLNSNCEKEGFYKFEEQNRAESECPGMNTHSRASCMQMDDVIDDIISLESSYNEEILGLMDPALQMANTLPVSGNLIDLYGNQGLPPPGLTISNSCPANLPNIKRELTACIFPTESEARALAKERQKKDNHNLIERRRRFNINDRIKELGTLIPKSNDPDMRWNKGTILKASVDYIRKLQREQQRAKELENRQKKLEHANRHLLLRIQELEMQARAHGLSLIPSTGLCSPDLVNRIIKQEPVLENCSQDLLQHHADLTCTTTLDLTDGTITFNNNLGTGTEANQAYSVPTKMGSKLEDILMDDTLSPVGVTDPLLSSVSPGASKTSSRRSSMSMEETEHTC
GPR151 ag = activates the human receptor GPR151; PathHunter beta-arrestin GPR151 cells, luminescence; 650,000 compounds, 1% hits; AID 1508602; Q8TDV0; activation, % at 11.2 µM; in the data active = activation above about 4.9%;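 also: 0% = median of compound wells and 100% = cells with positive control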
Active calls of the source: *.

SMILES | TEAD-YAP block | FBW7 activator | MITF primary | GPR151 ag
CC1CN(C(=O)c2cccs2)CC(C)O1 (centres undefined) | 8.7 | 0.4 | 1.6 | -0.7
O=c1c2c(-c3ccccc3)csc2nc2c3ccccc3c(NCCO)nn12 | 1.6 | 0.0 | 8.8 | 1.0
COc1ccc(OS(=O)(=O)c2cc(OC)ccc2OC)cc1 | 49.8* | -0.1 | -1.6 | -0.9
Cc1ccc(Nc2c([N+](=O)[O-])c(=O)oc3ccccc23)cc1 | -0.5 | 0.4 | 10.0 | -0.1
CS(=O)(=O)c1ccc(-c2ccc3c(c2)CC(CNC(=O)/C=C/c2cccnc2)O3)cc1 (centres undefined) | 38.9* | 0.0 | -1.4 | 0.9
CCC(=O)NC(c1ccc(C)cc1)c1ccc2cccnc2c1O (centres undefined) | 88.1* | -0.5 | 27.9 | -0.5
CCN1/C(=C/c2ccc3ccccc3[n+]2CC)Sc2ccc(I)cc21 | 68.3* | 0.2 | 17.7 | 4.1
CC(C)N(CCNc1nc(Nc2nccc3ccccc23)nc2c1ncn2C1CCCCC1)C(C)C | -3.8 | -0.1 | -11.6 | -2.2
CC1(C)CC(=O)N(CC(=O)N2CCOCC2)c2ccccc2S1(=O)=O | 3.3 | 0.0 | -0.4 | -0.6
COc1cccc(/C=N/NC(=S)Nc2cccc(C(=O)O)c2)c1O | 60.5* | -0.1 | 111.7* | -9.0
Cn1nnnc1SCC(=O)NNC(=O)COc1ccc(Br)cc1 | -5.6 | 0.1 | 9.7 | 1.3
CS(=O)(=O)C1=C(O)C(=O)N(c2ccccc2)C1c1ccc(F)cc1 (centres undefined) | 3.6 | -0.1 | 8.6 | -1.1
Cc1cc(/C=C2/C(=O)NC(=S)N(Cc3ccco3)C2=O)c(C)n1C | 0.1 | -0.8 | 76.7* | 0.2
CC(=O)c1cccc(-c2nc(C)cc(NC3CCN(Cc4ccccc4)CC3)n2)c1 | -8.1 | 0.0 | 11.9 | 1.5
CCOC(=O)c1[nH]c(C)c(CN(C2CCCCC2)S(C)(=O)=O)c1C | 51.9* | 0.0 | 4.6 | -0.1
CN1CCC(=NNC(=O)c2ccc(Br)cc2)CC1 | -6.2 | 0.0 | -1.2 | 1.2
CS(=O)(=O)c1ccc(-c2ccc3c(c2)CC(CNC(=O)CCc2cccnc2)O3)cc1 (centres undefined) | 12.1 | -0.2 | -13.3 | 1.5
CCN(CC)c1ccc2c(c1)OC(N)=C(C#N)C2c1ccccc1 (centres undefined) | 17.0 | 3.4* | 1.6 | 0.9
COc1ccc(Cl)cc1NS(=O)(=O)c1ccc(F)cc1 | -10.4 | -0.2 | -13.2 | -0.6
COc1ccccc1CCNC(=O)c1ncoc1-c1cccs1 | -21.4 | 0.1 | 0.8 | 0.8
OCCNCCCCOc1cccc(Cl)c1Cl | 12.5 | 0.8 | 35.1 | -3.8
O=C(NCc1cccc(Oc2ccc(F)cc2)c1)c1ccccn1 | 53.6* | -0.1 | -3.3 | -0.5
O=c1c2cnn(-c3ccccc3)c2nnn1Cc1cccnc1 | 1.1 | 1.9* | 14.3 | 0.1
COc1cc(C2Nc3ccc(C(=O)c4ccccc4)cc3NC3=C2C(=O)CCC3)cc(OC)c1O (centres undefined) | 67.9* | -0.1 | -10.7 | -0.8
CCOC(=O)c1ccc(Oc2nc(NC)nc(OC)n2)cc1 | -0.5 | 1.9* | 13.7 | -1.0
SMILES | TEAD-YAP block | FBW7 activator | MITF primary | GPR151 ag
COc1ccc(S(=O)(=O)Nc2cc(Cl)ccc2OC)cc1 | 61.3* | 0.5 | 3.0 | -2.9
Cc1ccc(/C=C/C(=O)n2nc(C)cc2C)cc1 | -17.4 | 0.3 | -0.4 | 1.7
O=C1c2ccccc2C(=O)C12OC(c1ccc(Br)cc1)C1(C(=O)c3ccccc3C1=O)C2c1ccc(F)cc1 (centres undefined) | -5.3 | 0.0 | 63.3* | 0.5
COc1ccc(/C(C)=N/NC(=O)c2cccc(F)c2)cc1OC | -12.1 | 0.0 | -9.3 | -0.8
CCOC(=O)C1CCN(c2nc3cc(Br)ccc3s2)CC1 | -11.2 | 0.2 | 14.7 | -6.2
Cc1cccc(-c2nnc(C3CCN(S(=O)(=O)c4ccc([N+](=O)[O-])cc4)CC3)o2)c1 | 3.5 | 0.2 | 12.6 | -0.9
CC(C)Oc1ccc2ccccc2c1/C=C/[N+](=O)[O-] | 35.6* | -0.1 | -9.1 | 0.0
CCN1CCN(C(=O)CCCOc2ccccc2)CC1 | 43.3* | 0.0 | -0.9 | 0.3
C=CCn1c(-c2ccc(Cl)cc2)cnc1SCC(=O)Nc1sccc1C(N)=O | 33.6* | -0.1 | 1.3 | 0.0
Cc1ccc2nc(-c3ccc(O)cc3O)cn2c1 | 79.7* | -0.4 | 0.1 | 0.9
O=C(CCl)Nc1ccc(OC(F)(F)F)cc1 | 34.2* | -0.1 | 6.3 | -0.2
COC(=O)c1ccc2nc(Nc3nc4c(OC)cccc4s3)sc2c1 | 73.3* | 0.8 | 6.5 | -1.9
O=C(CN1C(=O)NC(Cc2ccccc2)C1=O)NCC(F)(F)F (centres undefined) | -0.9 | 0.1 | 12.1 | 0.2
CN1CCc2c(sc3c2C(=O)NC(c2ccc(O)c(O)c2)N3)C1 (centres undefined) | -0.9 | -0.3 | 65.9* | -0.1
O=C(CC(=O)N/N=C/c1ccc([N+](=O)[O-])cc1)N/N=C/c1ccc([N+](=O)[O-])cc1 | 4.2 | -0.1 | -3.1 | 0.5
O=C(N/N=C/c1ccc(O)cc1O)c1ccc(CN2C(=O)c3cccc4cccc2c34)cc1 | 33.0* | -0.6 | 21.2 | 3.4
COc1ccc(NS(=O)(=O)c2ccc(-n3cccn3)cc2)cc1OC | 40.2* | -0.1 | 6.0 | -0.7
O=C(NCc1cccs1)c1ccc(CNS(=O)(=O)c2ccc(F)cc2)cc1 | -2.5 | 0.1 | 0.0 | -0.3
CC(O)c1ccc(N2Cc3ccccc3C2=O)cc1 (centres undefined) | 55.9* | 0.0 | -6.7 | -7.0
c1ccc2[nH]c(C3CCN(CCC4OCCO4)CC3)nc2c1 | -8.8 | -0.1 | -8.9 | -1.2
CC(C)c1cc(C(F)(F)F)nc(SC2CC(=O)C3OCC2O3)n1 (centres undefined) | -1.6 | 0.1 | 10.5 | 1.8
O=C(NCCOc1cc(N2CCOCC2)ncn1)c1ccco1 | -27.0 | -0.2 | 18.3 | -0.2
N#Cc1cccc(Cn2c(-c3nonc3N)nc3ccccc32)c1 | 48.1* | 0.1 | 15.3 | -0.8
COc1ccc2oc(=O)c(C(=O)Nc3cc(C)ccn3)cc2c1 | 33.9* | -0.1 | -5.0 | 1.4
Nc1ccc(OCc2ccc(COc3ccc(N)cc3)cc2)cc1 | 20.8 | 16.8* | -116.2 | 1.0
O=C(Nc1nc(-c2ccc(Br)s2)cs1)c1cccc(N2C(=O)CCC2=O)c1 | -4.1 | 0.5 | 3.3 | -0.4
COc1ccc(-n2c(-c3cccc([N+](=O)[O-])c3)n[nH]c2=S)cc1 | -1.8 | 0.3 | 2.1 | 0.6
COc1cc(-c2ccc(NC(=O)Nc3ccccc3C)c(OC)c2)ccc1NC(=O)Nc1ccccc1C | 45.1* | 0.5 | 13.7 | -1.7
O=C(N/N=C/c1ccc(F)cc1)C(=O)Nc1ccc(Cl)c(Cl)c1 | -1.3 | 0.8 | 3.8 | 1.7
